Assay outcomes as filed in PubChem BioAssay.
S1P2 blocker – blocks the human S1P2 receptor. cell-based S1P2 antagonist assay, inhibition at 5 uM. inhibition, % at 5 µM. 97,000 tested, 0.21% active. AID 736; in the data active means inhibition above about 45%;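 further: CRE beta-lactamase reporter cells expressing human S1P2 stimulated with S1P; 0% = agonist at EC80 alone and 100% = agonist plus reference antagonist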
Target sequence (O95136 whole entry, looked up): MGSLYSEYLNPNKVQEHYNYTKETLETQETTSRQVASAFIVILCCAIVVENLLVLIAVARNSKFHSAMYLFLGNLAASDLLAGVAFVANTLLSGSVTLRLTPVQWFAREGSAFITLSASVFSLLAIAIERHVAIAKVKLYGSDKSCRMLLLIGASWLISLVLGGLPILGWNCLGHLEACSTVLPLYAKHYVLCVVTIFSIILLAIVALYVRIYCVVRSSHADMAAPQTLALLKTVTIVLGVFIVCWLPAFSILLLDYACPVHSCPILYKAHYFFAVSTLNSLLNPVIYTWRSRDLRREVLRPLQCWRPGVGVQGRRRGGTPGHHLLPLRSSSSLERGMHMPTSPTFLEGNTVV
MRP1 act – MRP-1 activation; H69AR cells + doxorubicin, viability rescue, CellTiter-Glo; viability increase, % at 10 µM; 140,000 tested, 0.61% active; AID 799;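 active means viability gain under doxorubicin at or above a set limit, the compound median plus 3 SD, cut at about 4.7% in these data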;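 further: MRP-1 overexpressing cells given doxorubicin 25 µM after compound pretreatment; 18-22 h compound pretreatment then 72 h with doxorubicin before readout; 0% = doxorubicin-only wells and 100% = vehicle-treated cells without doxorubicin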
GALR2 antag – GALR2 (human) receptor antagonism | O43603 | GALR2-expressing cells, antagonist mode | inhibition, % at 4 µM | 140,000 tested, 0.39% active; in the data active means inhibition above about 27%;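 further: cells stimulated with galanin 1-16 at roughly its EC80; 0% = agonist challenge control and 100% = basal control without agonist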
S1P2 ag – activates the human S1P2 receptor | S1P2-expressing cell line, agonist reporter read-out | activation, % at 4.5 µM | 97,000 tested, 0.46% active | AID 729; in the data active means activation above about 16%;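 further: 0% = vehicle low control and 100% = maximal reference agonist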
GALR2 agonist – agonists of human galanin receptor 2 (GALR2); GALR2-expressing cells, agonist activation read-out; activation, % (no concentration beside the values); 140,000 tested, 0.48% active; in the data active means activation above about 5%, passing the limit was not always enough;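 further: 0% = vehicle buffer wells and 100% = reference agonist at full effect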
MRP resist rev – MRP-mediated drug resistance reversal; 85,000 tested, 0.04% active; differential viability (reversal), % at 10 µM; H69AR cells + 2 uM doxorubicin, CellTiter-Glo, 72 h;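 active means viability drop by adding the cancer drug above about 55%, with treated viability meeting a 40% cutoff, limit read from the data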;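 further: viability without doxorubicin minus viability with 2 µM doxorubicin for each compound; larger differential means the compound sensitizes cells more to doxorubicin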
GALR2 ag confirm – confirmation of human galanin receptor 2 (GALR2) agonists; AID 864; shares compounds with GALR2 agonist; activation, % at 5.6 µM; 460 tested, 10% active; GALR2-expressing cells, agonist activation; in the data active means activation above about 8.4%;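 further: 0% = buffer-only vehicle wells and 100% = full reference agonist response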
BLA activ ctr – beta-lactamase activation, GALR2 counterscreen. shares compounds with GALR2 agonist. CHO NFAT-bla reporter, beta-lactamase FRET activation. activation, % at 5.6 µM. 460 tested, 10% active;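 active means activation above the screen-wide mean activation plus 3 SD, cut at about 8% in these data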;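 further: 0% = DMSO with PBS wells and 100% = thapsigargin positive control wells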
Active calls of the source: *; . = not tested or not shown. In the library only some 1.8% were active in any assay of this set; here they are far more common.

SMILES	S1P2 blocker	MRP1 act	GALR2 antag	S1P2 ag	GALR2 agonist	MRP resist rev	GALR2 ag confirm	BLA activ ctr
CCOC(=O)c1sc(NC(=O)CSc2nc3ccccc3s2)c(C(=O)OCC)c1C	.	1	4	.	-3	.	.	.
COc1ccc2[nH]c(=O)c3c(c2c1)OC(C)(C)C=C3	57*	-3	2	-11	-2	-22	.	.
CS(=O)(=O)N1CCC(C(=O)c2cccc(Cl)c2)CC1	18	0	-3	-4	0	10	.	.
COc1cc(/C=C(/NC(=O)c2ccccc2)C(=O)Nc2ccc(O)cc2)c([N+](=O)[O-])cc1OC	.	-2	-6	.	-1	.	.	.
CS(=O)(=O)N(Cc1ccccc1Cl)c1ccc(C(=O)NCc2ccccn2)cc1	.	-3	7	.	0	.	.	.
C=CC[C@@H]1C=C[C@H](O/N=C/c2ccc(C(=O)N3[C@H](c4ccc(C)cc4)[C@@H](C)CC[C@H]3C(=O)OC)cc2)[C@@H](CO)O1	.	-4	-1	.	-1	.	.	.
Cc1cc(C(=O)CN2C(=O)c3cccc(N)c3C2=O)c(C)n1Cc1cccs1	0	-3	21	9	8	.	1	2
Cc1ccc(/C=C2/SC(=S)N(CC(=O)Nc3ncc(Cc4ccc(C)cc4)s3)C2=O)cc1	-1	-2	-8	-2	-3	-2	.	.
O=S(=O)(Nc1cccnc1)c1ccc(Cl)cc1	12	-1	0	-3	80*	6	0	-1
Cc1ccc(-n2nc3c(c2NC(=O)c2ccc(S(=O)(=O)N4CCOCC4)cc2)CSC3)c(C)c1	21	-2	-2	-13	-1	-9	.	.
Nc1nc2nc(-c3ccc(Cl)cc3)cc(C(F)(F)F)n2n1	-5	0	1	-5	1	-4	.	.
O=C(Cc1sc(-c2ccccc2Cl)nc1-c1ccccc1)Nc1ccc(F)cc1	-11	0	-6	-8	-2	-11	.	.
CCCC(=O)Nc1nc(C)c(-c2csc(Nc3cc(OC)ccc3OC)n2)s1	17	-5	-19	-6	0	.	.	.
CC1OC2(OC1C)C(=O)Nc1ccccc12 (stereo not given)	-10	0	-4	-4	24*	-8	-1	-3
CCCCCCc1cc2cc(S(=O)(=O)c3ccc(Cl)cc3)c(=O)oc2cc1O	.	-5	-10	.	20*	.	15*	46*
CCN1CCN(CCNC(=O)C2CCCN(Cc3nc(-c4cccc(Cl)c4)oc3C)C2)CC1 (stereo not given)	19	-5	-2	-3	-3	20	.	.
S=c1[nH]nc(-c2cc3c(s2)-c2ccccc2CC3)o1	14	-2	2	9	10	.	2	5
Cn1nc(OC(=O)Nc2ccc(F)cc2)cc1C(F)(F)F	-2	0	-2	-7	62*	11	-1	-3
O=C(/C=C\c1ccccc1OC(=O)c1ccccc1F)c1cc2ccccc2o1	.	-6	25	.	-1	.	.	.
CCOC(=O)/C=c1\s/c(=C\c2ccc(C)cc2)c(=O)n1CC(=O)NCc1ccco1	.	-2	3	.	8.2*	.	3	0
Cc1ccc(C(=O)c2cc([N+](=O)[O-])ccc2N2CCOCC2)cc1	.	-4	6	.	1	.	.	.
Cc1ccc(/C=N/NC(=O)c2ccc(C(=O)N/N=C/c3ccc(C)s3)o2)s1	14	-4	6	-7	30*	.	2	14*
CCN(CC)S(=O)(=O)c1ccc(C)c(NC(=O)COc2ccc(Cl)cc2Br)c1	.	-5	-7	.	10*	.	8	5
Cc1cc(=O)[nH]c(-n2nc(C)c(Oc3ccccc3O)c2C)n1	20	-1	-31	-1	32*	-14	27*	60*
O=C(NCc1ccc(F)cc1)C(=O)NCC1OCCN1C(=O)c1cccs1 (stereo not given)	.	5.3*	2	.	-2	.	.	.
CC(C)N1C(=O)/C(=C\c2nc3ccccc3c(=O)n2-c2ccccc2)c2ccccc21	.	-5	-14	.	41*	.	1	2
Cn1c(SCC(=O)c2ccc3c(c2)Cc2ccccc2-3)nnc1-c1cccc(N)c1	.	-1	7	.	-2	.	.	.
CCOc1ccc(C2c3c(oc4ccccc4c3=O)C(=O)N2c2ccccn2)cc1OC (stereo not given)	.	.	.	.	.	6	.	.
COc1ccc(CCNC(=O)CSCc2ccc(C)cc2)cc1OC	27	.	0	-1	-1	.	.	.
